Several values for one entry are separate records, joined by “and”; a condition that tells them apart may be missing. Equal entries are not always repeated. The whole screen tested about 5,500 compounds, of which about 2,000 (36%) were called active. Inconclusive results (about 18%) are left out. Rule as the data show it: active = normalized growth mostly below about 0.91 (no sharp cut-off); inconclusive = no clear call, values can overlap the other calls; inactive = mostly above about 0.92. This is one part of the list.
Experiment: chemical genetic growth profiling, strain panel (AID 1159580);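 also: tested at 20 µM; growth read once vehicle control cultures reached saturation at 30 °C; 1 = growth at the plate median or of vehicle wells; lower values mean less growth of the strain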
Conditions: S. cerevisiae deletion strains, growth OD

Measured: normalized growth

O=C(O)C1CC([C@@H]2CCCCN2)CN2CCCCC12 (some centres not stated)
inactive: locus YAL021C, strain ccr4, hits give low values 1.02 | locus YAL026C, strain drs2, hits give low values 0.967 | locus YAL030W, strain snc1, hits give low values 0.972 | locus YBL061C, strain skt5, hits give low values 0.985 | locus YBR009C, strain hhf1, hits give low values 0.924 | locus YBR021W, strain FUR4, hits give low values 1.08 | locus YBR023C, strain chs3, hits give low values 1.01 | locus YBR171W, strain sec66, hits give low values 0.974 | locus YBR229C, strain ROT2, hits give low values 1.01 | locus YBR231C, strain swc5, hits give low values 0.981 | locus YBR279W, strain paf1, hits give low values 0.995 | locus YCL011C, strain gbp2, hits give low values 0.953 | locus YCL016C, strain dcc1, hits give low values 0.989 | locus YCL029C, strain bik1, hits give low values 0.969 | locus YCL061C, strain MRC1, hits give low values 0.983 | locus YCL069W, strain vba3, hits give low values 0.969 | locus YCR088W, strain abp1, hits give low values 0.987 | locus YDL005C, strain med2, hits give low values 0.972 | locus YDL035C, strain GPR1, hits give low values 1.01 | locus YDL040C, strain nat1, hits give low values 0.981 | locus YDL074C, strain BRE1, hits give low values 1.04 | locus YDL101C, strain DUN1, hits give low values 1.03 | locus YDL134C, strain PPH21, hits give low values 1.1 | locus YDL185W, strain tfp1, hits give low values 0.968 | locus YDL192W, strain arf1, hits give low values 0.967 | locus YDR001C, strain nth1, hits give low values 0.97 | locus YDR069C, strain doa4, hits give low values 0.97 | locus YDR101C, strain arx1, hits give low values 0.984 | locus YDR137W, strain rgp1, hits give low values 0.978 | locus YDR159W, strain sac3, hits give low values 0.958 | locus YDR162C, strain NBP2, hits give low values 1.08 | locus YDR195W, strain ref2 0.924 | locus YDR297W, strain sur2, hits give low values 0.984 | locus YDR318W, strain mcm21, hits give low values 0.98 | locus YDR334W, strain swr1, hits give low values 0.963 | locus YDR335W, strain msn5, hits give low values 0.983 | locus YDR388W, hits give low values 0.986 | locus YDR392W, strain spt3, hits give low values 0.902 | locus YDR502C, strain sam2, hits give low values 0.993 | locus YEL003W, strain gim4, hits give low values 0.98 | locus YEL037C, strain rad23, hits give low values 0.987 | locus YEL061C, strain CIN8 (second series), hits give low values 0.97 | locus YEL061C, strain CIN8, hits give low values 1.01 | locus YER015W, strain faa2, hits give low values 0.997 | locus YER016W, strain bim1, hits give low values 0.993 | locus YER110C, hits give low values 0.992 | locus YER111C, strain swi4, hits give low values 0.965 | locus YER155C, strain BEM2 (second series), hits give low values 0.968 | locus YER155C, strain BEM2, hits give low values 1.01 | locus YER167W, strain BCK2, hits give low values 1.02 | locus YFR010W, strain ubp6, hits give low values 0.969 | locus YGL078C, strain dbp3, hits give low values 0.993 | locus YGL086W, strain mad1, hits give low values 1.03 | locus YGL167C, strain pmr1, hits give low values 0.957 | locus YGL173C, strain kem1, hits give low values 0.979 | locus YGL227W, strain vid30, hits give low values 0.959 | locus YGL240W, strain doc1, hits give low values 0.959 | locus YGL248W, strain PDE1, hits give low values 1.04 | locus YGL253W, strain hxk2, hits give low values 0.999 | locus YGR078C, strain PAC10, hits give low values 1.06 | locus YGR135W, strain pre9, hits give low values 0.979 | locus YGR229C, strain SMI1, hits give low values 1.08 | locus YGR252W, strain gcn5, hits give low values 1.05 | locus YHR013C, strain ard1, hits give low values 0.93 | locus YHR027C, strain rpn1, hits give low values 0.971 | locus YHR030C, strain SLT2, hits give low values 0.997 and 0.989 | locus YHR079C, strain IRE1 (second series), hits give low values 0.998 | locus YHR079C, strain IRE1, hits give low values 0.998 | locus YHR094C, strain hxt1, hits give low values 0.978 | locus YHR129C, strain ARP1, hits give low values 1.01 | locus YHR142W, strain chs7, hits give low values 1.01 | locus YHR200W, strain rpn10, hits give low values 0.968 | locus YIL066C, strain RNR3, hits give low values 1.05 | locus YIL073C, strain SPO22, hits give low values 0.984 | locus YIL125W, strain kgd1, hits give low values 0.993 | locus YIR030C, strain dcg1, hits give low values 0.985 | locus YJL092W, strain hpr5, hits give low values 0.976 | locus YJL095W, strain BCK1 (second series), hits give low values 1 | locus YJL095W, strain BCK1, hits give low values 1.08 and 1.04 | locus YJL115W, strain asf1, hits give low values 0.978 | locus YJL129C, strain trk1, hits give low values 0.973 | locus YJL134W, strain LCB3, hits give low values 1 | locus YJL154C, strain vps35, hits give low values 0.986 | locus YJL164C, strain tpk1, hits give low values 0.997 | locus YJL166W, strain qcr8, hits give low values 0.995 | locus YJL168C, strain set2, hits give low values 0.986 | locus YJL187C, strain SWE1 (second series), hits give low values 1.04 | locus YJL187C, strain SWE1, hits give low values 0.976 | locus YJR043C, strain POL32, hits give low values 1.04 | locus YJR066W, strain TOR1, hits give low values 0.941 | locus YJR075W, strain HOC1, hits give low values 1.03 | locus YKL009W, strain mrt4, hits give low values 0.968 | locus YKL068W, hits give low values 0.99 | locus YKL085W, strain MDH1 (second series), hits give low values 1.01 | locus YKL085W, strain MDH1, hits give low values 1.01 | locus YKL160W, strain elf1, hits give low values 1.01 | locus YKR001C, strain vps1, hits give low values 1.02 | locus YKR026C, strain gcn3, hits give low values 0.973 | locus YKR091W, strain srl3, hits give low values 0.956 | locus YLL001W, strain dnm1, hits give low values 1.01 | locus YLL026W, hits give low values 0.999 | locus YLL041C, strain sdh2, hits give low values 0.997 | locus YLR027C, strain aat2, hits give low values 0.972 | locus YLR039C, strain RIC1, hits give low values 1.01 | locus YLR058C, strain SHM2, hits give low values 1.02 | locus YLR102C, strain apc9, hits give low values 0.998 | locus YLR113W, strain HOG1, hits give low values 1.02 | locus YLR221C, strain rsa3, hits give low values 0.993 | locus YLR258W, strain gsy2, hits give low values 0.982 | locus YLR262C, strain YPT6 (second series), hits give low values 0.978 | locus YLR262C, strain YPT6, hits give low values 1.04 | locus YLR268W, strain sec22, hits give low values 1.02 | locus YLR320W, strain mms22, hits give low values 0.984 | locus YLR330W, strain CHS5, hits give low values 1 | locus YLR342W, strain FKS1 (second series), hits give low values 1.07 | locus YLR342W, strain FKS1, hits give low values 0.958 | locus YLR357W, strain rsc2, hits give low values 0.963 | locus YLR370C, strain arc18, hits give low values 0.957 | locus YLR371W, strain rom2, hits give low values 0.945 | locus YLR384C, strain iki3, hits give low values 0.988 | locus YLR418C, strain cdc73, hits give low values 1.01 | locus YML016C, strain PPZ1, hits give low values 1.02 | locus YML032C, strain rad52, hits give low values 0.986 | locus YML120C, strain ndi1, hits give low values 0.991 | locus YML124C, strain tub3, hits give low values 0.978 | locus YMR058W, strain fet3, hits give low values 0.968 | locus YMR078C, strain ctf18, hits give low values 0.963 | locus YMR125W, strain sto1, hits give low values 0.917 | locus YMR129W, hits give low values 0.96 | locus YMR205C, strain PFK2, hits give low values 0.931 | locus YMR223W, strain ubp8, hits give low values 0.981 | locus YMR231W, strain pep5, hits give low values 0.967 | locus YMR307W, strain GAS1, hits give low values 1.13 | locus YNL067W, strain RPL9B, hits give low values 1.05 | locus YNL071W, strain lat1, hits give low values 0.987 | locus YNL153C, strain GIM3, hits give low values 1.07 | locus YNL183C, strain NPR1, hits give low values 0.97 | locus YNL209W, strain ssb2, hits give low values 0.965 | locus YNL233W, strain BNI4, hits give low values 1.06 | locus YNL248C, strain rpa49, hits give low values 1.01 | locus YNL250W, strain rad50, hits give low values 0.983 | locus YNL271C, strain bni1, hits give low values 0.968 | locus YNL298W, strain CLA4, hits give low values 0.972 | locus YNL307C, strain MCK1, hits give low values 0.999 | locus YNL322C, strain KRE1 (second series), hits give low values 0.971 | locus YNL322C, strain KRE1, hits give low values 1.01 | locus YNR049C, strain mso1, hits give low values 0.978 | locus YNR052C, strain pop2, hits give low values 0.975 | locus YOL006C, strain TOP1, hits give low values 1.08 | locus YOL012C, strain htz1 0.943 | locus YOL147C, strain pex11, hits give low values 0.995 | locus YOR001W, strain rrp6, hits give low values 1.03 | locus YOR061W, strain CKA2, hits give low values 1.01 | locus YOR069W, strain VPS5, hits give low values 1 | locus YOR070C, strain gyp1, hits give low values 0.999 | locus YOR080W, strain dia2, hits give low values 0.973 | locus YOR083W, strain WHI5, hits give low values 1.02 | locus YOR106W, strain vam3, hits give low values 1 | locus YOR136W, strain idh2, hits give low values 1.01 | locus YOR144C, strain elg1, hits give low values 0.996 | locus YOR184W, strain ser1, hits give low values 1.01 | locus YOR231W, strain MKK1, hits give low values 0.98 | locus YOR265W, strain rbl2, hits give low values 0.946 | locus YOR270C, strain vph1, hits give low values 0.989 | locus YOR290C, strain snf2, hits give low values 0.917 | locus YOR316C, strain cot1, hits give low values 0.971 | locus YPL051W, strain arl3, hits give low values 1.01 | locus YPL055C, strain LGE1, hits give low values 1.06 | locus YPL078C, strain atp4, hits give low values 0.988 | locus YPL106C, strain sse1, hits give low values 0.959 | locus YPL240C, strain hsp82, hits give low values 0.977 | locus YPL256C, strain CLN2, hits give low values 1.01 | locus YPR119W, strain clb2, hits give low values 0.987 | locus YPR141C, strain kar3, hits give low values 0.983 | locus YPR163C, strain tif3, hits give low values 0.989 | locus YPR167C, strain met16, hits give low values 0.975 | strain wtn01, hits give low values 0.989
